TEAD-YAP inh = TEAD-YAP interaction inhibition. hit rate 1.4% among 640,000. inhibition, % at 9.12 µM. HEK-TIYL cells, TEAD-Gal4/YAP UAS-luciferase luminescence. AID 1259422; in the data active = inhibition above about 32%
FBW7 act = activators of human E3 ligase FBW7 | normalized activity (activation), % at 26.1 µM | AID 1259310 | hit rate 0.13% among 650,000 | AlphaScreen FBW7–phospho-cyclin E peptide binding, activator screen; in the data active = normalized activity above about 1.9%;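 also: purified mutant Fbw7 with reduced substrate affinity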
MITF inh = human MITF inhibition, primary screen. O75030. AlphaScreen MITF homodimerization, bead proximity signal. inhibition, % at 2.6 µM. hit rate 0.91% among 650,000; in the data active = inhibition above about 50%
GPR151 activ = activates the human receptor GPR151 | PathHunter beta-arrestin GPR151 cells, luminescence | activation, % at 11.2 µM | AID 1508602 | hit rate 1% among 650,000; in the data active = activation above about 4.9%
Target sequence (Q8TDV0 whole entry, looked up): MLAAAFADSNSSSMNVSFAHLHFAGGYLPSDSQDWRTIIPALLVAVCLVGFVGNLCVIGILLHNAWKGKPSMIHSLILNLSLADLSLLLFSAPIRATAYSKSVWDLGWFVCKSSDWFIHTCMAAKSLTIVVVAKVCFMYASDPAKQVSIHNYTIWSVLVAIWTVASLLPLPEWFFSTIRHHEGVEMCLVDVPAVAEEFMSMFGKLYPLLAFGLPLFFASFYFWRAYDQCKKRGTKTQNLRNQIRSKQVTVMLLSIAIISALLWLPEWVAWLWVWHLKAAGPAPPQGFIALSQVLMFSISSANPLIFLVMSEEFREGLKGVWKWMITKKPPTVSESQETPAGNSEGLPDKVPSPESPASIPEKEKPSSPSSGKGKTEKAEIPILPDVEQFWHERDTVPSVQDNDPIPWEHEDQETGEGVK
GPR151 conf act = human GPR151 activation, confirmation screen; AID 1508609; 6,700 tested, under 10 active; GPR151 PathHunter beta-arrestin cells, luminescence, 90 min; % of EA-reagent control over plate median; shares compounds with GPR151 activ; activation, % at 11.2 µM;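 active = mean percent activation across replicates above the confirmation screen cutoff of 4.91%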
GPR119 counter = counter-screen for GPR151 activators: effect on human GPR119 | AID 1508611 | GPR119 PathHunter beta-arrestin cells, luminescence, 90 min; 0 = compound-well median, 100 = enzyme-acceptor control | hit rate 0.3% among 6,700 | activation, % at 11.2 µM | shares compounds with GPR151 activ;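 active = mean percent activation in the counterscreen above 29.09%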;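 also: counterscreen on off-target GPR119 to flag nonselective hits from the GPR151 activator screen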
Hits are given with their value; - = inactive; . = not tested or not shown. This is a sample that favours compounds with a hit; in the whole collection about 3.4% have one here.

SMILES	TEAD-YAP inh	FBW7 act	MITF inh	GPR151 activ	GPR151 conf act	GPR119 counter
Cc1cc(C)n(CCCNCC(O)COc2ccc(-c3ccccc3)cc2)n1 (centres undefined)	-	-	-	-	.	.
S=C(NCCCN1CCOCC1)N/N=C/c1ccc2ncccc2c1	-	-	-	-	.	.
Cc1ccc2nc(NC(=O)COc3ccc(Cl)cc3Cl)sc2c1	-	-	-	-	.	.
Clc1ccc(OCc2cn3ccccc3n2)cc1	-	-	-	-	.	.
O=C1CC(C(=O)Nc2ccccc2Cl)c2ccccc21 (centres undefined)	-	-	-	9.4	-	-
Cc1ccc(CNC(=O)CCCCCn2c(SCc3cc(C)ccc3C)nc3ccsc3c2=O)cc1	-	-	-	-	.	.
Cc1ccc(C(=O)c2nocc2C(=O)c2cccs2)cc1	-	-	-	6.1	-	-
CN1CCN(c2cc(N3CCN(CCC#N)CC3)c([N+](=O)[O-])cc2F)CC1	-	-	-	-	.	.
CC(=O)Nc1ccc(-c2csc(NCc3ccccc3)n2)cc1	-	-	-	-	.	.
COc1ccccc1CC(=O)Nc1ccc(C)cc1C	-	-	-	-	.	.
O=C(N/N=C/c1ccccc1Br)c1cccc2cc[nH]c12	-	-	-	-	.	.
O=S(=O)(NCCc1ccncc1)c1ccc(S(=O)(=O)N2CCCCC2)cc1	-	-	-	-	.	.
CCC(=O)C1=C(c2ccc(C(C)(C)C)cc2)N(C(=O)CC)n2cnnc2S1	67	-	-	6.4	-	-
N#Cc1cc(C(=O)Nc2ccccc2)c(N)nc1SCC(N)=O	-	-	-	-	.	.
CCN(CC)C(=O)c1sc(NC(=O)c2ccco2)c(C(=O)OC(C)C)c1C	-	-	-	-	.	.
Cc1ccc(-n2c(=S)[nH]c3c(sc(=S)n3-c3cc(C)ccc3F)c2=O)cc1	-	-	-	-	.	.
CCc1cccc(NC(=O)C2CCCN(S(=O)(=O)c3c(C)noc3C)C2)c1 (centres undefined)	-	-	-	-	.	.
COc1ccc2cc(CN(CCCO)C(=O)c3ccc(C)cc3)c(=O)[nH]c2c1	-	-	-	5.5	-	-
CC(C)CC(=O)N1CCC(c2nc3c(nnn3Cc3cccc(F)c3)c(=O)[nH]2)CC1	-	-	-	5.6	-	-
COc1ccc(C(=O)NC2=C(C#N)CCC2)cc1OC	-	-	-	-	.	.
CCn1c2ccccc2n2c(=O)n(CC(=O)Nc3ccc4c(c3)OCO4)nc12	-	-	-	5.7	-	-
Cc1ccc(NS(=O)(=O)c2c(C)ccc3nsnc23)cc1	-	-	-	5.2	-	-
COc1cccc(CNc2nn[nH]n2)c1OC	-	-	-	8.4	-	-
O=C(Nc1ccc([N+](=O)[O-])cc1Cl)c1ccccc1Cl	-	-	-	8.1	-	-
Cc1cc(Nc2nccc(-c3cc(C#N)cc(N4CCOCC4)c3)n2)no1	-	-	-	-	.	.
SMILES	TEAD-YAP inh	FBW7 act	MITF inh	GPR151 activ	GPR151 conf act	GPR119 counter
COc1ccc(NC(=O)C2C3C=CC4(O3)C2C(=O)N(C(C)CCc2ccccc2)C4C(=O)NC2CCCC(C)C2C)cc1 (centres undefined)	-	-	-	7.0	-	-
Cc1[nH]c2ccc(-c3nc(=S)[nH][nH]3)cc2c1C	-	-	-	-	.	.
O=C(N=Nc1c(O)n(CO)c2ccccc12)c1ccncc1	-	-	-	4.9	-	-
O=C(Cn1cnc2ccccc21)NCCCN1CCOCC1	-	-	-	5.9	-	-
CCC(Nc1ccc(Br)cc1)C(=O)N/N=C/c1cc(OC)ccc1O (centres undefined)	-	-	-	-	.	.
CC(C)CNC(=O)NC(=O)COC(=O)c1ccccc1N=Nc1ccc(O)cc1	-	-	-	5.9	-	-
CC(C)N(CCNC(=O)c1ccc2nc(Nc3ccnn3C)sc2c1)C(C)C	-	-	-	6.8	-	-
CCSc1ccccc1C(=O)Nc1ccncc1	-	-	-	5.0	-	-
Cc1ccc(C2(C(=O)N3CCC4(CC3)NC(=O)c3ccccc3O4)CC2)cc1	-	-	-	5.6	-	-
Clc1ccc(CN2CCN(C3CCCC3)CC2)cc1	-	-	-	-	.	.
CCN(c1ccccc1)S(=O)(=O)c1ccc2[nH]cc(C(=O)N(C)Cc3ccccc3)c(=O)c2c1	-	-	-	-	.	.
N#CC1(C#N)[C@H](c2cccnc2)[C@@H](C(=O)c2ccccc2)N2c3ccc(Cl)cc3C=C[C@@H]21	-	-	-	-	.	.
CC(C)C[C@H](O)C(=O)N1CCCN(S(=O)(=O)c2cccc3cnccc23)CC1	-	-	-	-	.	.
O=C(CNc1ccccc1)N/N=C\c1ccc(O)c(O)c1	-	-	-	-	.	.
CCc1ccc(NC(=O)CSc2nc3ncccc3[nH]2)cc1	-	-	-	6.5	-	-
CC(C)CNC(=O)c1ccc2c(c1)CC(c1nc3ncc(-c4ccnc(N)n4)cc3[nH]1)CO2 (centres undefined)	-	-	-	-	.	.
Oc1cccc(-c2cnc3ccc(NCc4ccc5c(c4)OCO5)nn23)c1	-	-	-	-	.	.
CN(CC(=O)Nc1cccc(F)c1)CC(=O)Nc1ccccc1-c1ccccc1	-	-	-	-	.	.
CCc1ccccc1Nc1nncc(=O)[nH]1	-	-	-	7.2	-	-
CCCCOC(=O)c1ccc(Nc2nc(C)c([N+](=O)[O-])c(Nc3ccc(C(=O)OCCCC)cc3)n2)cc1	-	-	-	-	.	.
C/C(CC(=O)Nc1ccc2c(c1)OCCO2)=N\NC(=O)C(=O)Nc1ccc(C)cc1	-	-	-	7.0	-	-
CC(=O)Nc1ccc(NC(=O)c2cccc(-c3ccc(C(N)=O)cc3)n2)cc1	-	-	-	13	-	-
CC(=O)NN1C(=O)/C(=C/c2cccc(O)c2)SC1=S	-	-	-	6.3	-	-
COc1ccccc1CC(=O)Nc1cc(OC)c(OC)cc1C(=O)O	-	-	-	-	.	.
COc1ccc(-c2cn3nc(C)c(C)nc3n2)cc1OC	-	-	-	-	.	.
SMILES	TEAD-YAP inh	FBW7 act	MITF inh	GPR151 activ	GPR151 conf act	GPR119 counter
Cc1ccc(CN2CCN(C/C=C/c3ccc(F)cc3)CC2CCO)o1 (centres undefined)	-	-	-	13	-	-
COc1ccc(-n2nc(C(=O)NCC(=O)Nc3cccc(C)n3)c3ccccc3c2=O)c(OC)c1	-	-	-	-	.	.
CCOc1ccccc1NC(=O)C(CC)Sc1ncnc2c1sc1ccccc12 (centres undefined)	-	-	-	-	.	.
N#Cc1cccc(C(=O)NC2CCCC2)c1	-	-	-	5.2	-	-
CC(C)(C)c1nc2scc(-c3ccccc3)c2c(=O)o1	-	-	-	-	.	.
Cc1ccc(NC(=O)c2cc3c(n(-c4ccc(C)cc4)c2=O)CCCC3=O)cc1	-	-	-	-	.	.
COc1ccccc1Cn1c(=O)c2cccnc2n(CC(=O)Nc2ccccc2)c1=O	-	-	-	7.0	-	-
COc1ccc(N/C=C\C(=O)c2ccc(Cl)s2)cc1OC	-	-	-	-	.	.
C=CCN(CC(=O)O)S(=O)(=O)c1ccc(C)c(C)c1	-	-	-	6.6	-	-
CC(CCc1ccccc1)NC(=O)COC(=O)CSc1nnc(N)s1 (centres undefined)	-	-	-	-	.	.
